Laboratory results as given in PubChem BioAssay (Tox21).
Inconclusive results are not listed. The source made the active and inactive calls. The call rests on the fitted dose curve; in most records, active means well fitted cell-killing curve with a large enough effect in the repeat runs; inconclusive means weak or mixed curves, or effect the other way; inactive means flat fitted curve, though single readings scatter.

Assay: qHTS RealTime-Glo MT Cell Viability Assay in HepG2 cells - 0 hour (AID 1224889); further: nearly all actives have a fitted effect of over 50% in size
Conditions: RealTime-Glo luminescence; series mostly up to 76.8 µM; activity change, negative = cytotoxicity: at the top concentration
Text: U.S. Tox21 Program National Center for Advancing Translational Sciences [NCATS] NIH Chemical Genomics Center [NCGC] U.S. Environmental Protection Agency [EPA] National Institutes of Environmental Health Sciences [NIEHS] National Toxicology Program [NTP] U.S. Food and Drug Administration [FDA] Tox21 Assay Overview: Measure of cell viability is critical in the cell-base assay. Analysis of cell viability is necessary for the characterization of cell responses to cytotoxic drugs and environmental stress. A RealTime-Glo MT Cell Viability Assay to monitor cell viability in real time of continues cell culture during 40 hours of compound treatment was used to screen Tox21 10K library compounds in HepG2 cells. The RealTime-Glo MT Cell Viability Assay is a nonlytic, homogeneous, bioluminescent method to measure cell viability in real time using a simple, plate-based method. The assay involves adding NanoLuc luciferase and a cell-permeant prosubstrate to cells in culture. Viable cells reduce the proprietary prosubstrate to generate a substrate for NanoLuc luciferase. This substrate diffuses from cells into the surrounding culture medium, where it is rapidly used by the NanoLuc Enzyme to produce a luminescent signal. The signal correlates with the number of viable cells, making the assay well suited for cytotoxicity studies.
Tox21 Assay Protocol Summary: The mixture of HepG2 cell suspension and reagents were dispensed at 600cells/6 ul/well in 1536-well tissue culture treated black solid bottom plates using a Multidrop dispenser. After the assay plates were incubated at a 37 C/5% CO2 incubator for 5 hours, 23 nL of compounds dissolved in DMSO, positive and negative controls was transferred to the assay plate by a pintool work station. The plates were incubated at 37 C for 40 hours. The luminescence intensity were measured at 0h, 8h, 16h, 24h, 32h and 40h time points using ViewLux plate reader during compound treatment.
On the % scale 0 is the no-effect control and ±100 the full control effect.

| SMILES | activity change, negative = cytotoxicity |
| --- | --- |
| C[C@H](CCC(=O)NCC(=O)O)[C@H]1CC[C@H]2[C@@H]3[C@H](O)C[C@@H]4C[C@H](O)CC[C@]4(C)[C@H]3C[C@H](O)[C@]12C | -15% (inactive) |
| C[Si]1(C)N[Si](C)(C)N[Si](C)(C)N1 | -3.32% (inactive) |
| C[C@H]1O[C@H](O[C@H]2[C@H](O)[C@@H](O)[C@@H](O[C@H]3[C@H](O)[C@@H](O)[C@H](O)O[C@@H]3CO)O[C@@H]2CO)[C@H](O)[C@@H](O)[C@@H]1N[C@H]1C=C(CO)[C@@H](O)[C@H](O)[C@H]1O | 9.52% [at 35.3 µM] (inactive) |
| CC(C)(CO)[C@@H](O)C(=O)NCCCO | 1.39% [at 35.3 µM] (inactive) |
| CC(C)COC(=O)CCCCC(=O)OCC(C)C | -11.6% (inactive) |
| CN=C(NC#N)NCCSCc1csc(N=C(N)N)n1 | 0.42% [at 35.3 µM] (inactive) |
| CCOC(=O)C(C)(C)C | -8.47% (inactive) |
| CCC(CO)CO | 0.205% (inactive) |
| CNC(=O)C(c1ccccc1)c1ccccc1 | -2.68% (inactive) |
| FC(F)(F)c1ccc(Cl)cc1Cl | -17% (inactive) |
| c1ccccc1 | -12.8% (inactive) |
| Oc1ccccc1Cc1ccccc1O | 1.48% (inactive) |
| CCCCCCCCCCCCC | -0.558% (inactive) |
| CCOc1ccc(NC(=O)OC(C)C)cc1OCC | -1.67% (inactive) |
| CCCCC(CC)C(=O)OC(C)C (stereo not given) | 11.3% (inactive) |
| O=C(O)CCNC(=O)c1ccccc1 | -1.78% [at 35.3 µM] (inactive) |
| O=C(/C=C/c1ccccc1)NCCO | -8.56% [at 35.3 µM] (inactive) |
| C=CC(C)(O)CC/C=C(\C)CC (stereo not given) | 0.32% (inactive) |
| CCC(C)(C)C1CCC(=O)CC1 | 3.42% (inactive) |
| CCCC(C)CC (stereo not given) | 9.96% (inactive) |

| SMILES | activity change, negative = cytotoxicity |
| --- | --- |
| CC(=O)N(CC(O)CO)c1c(I)c(C(=O)NCC(O)CO)c(I)c(C(=O)NCC(O)CO)c1I (stereo not given) | -0.817% [at 35.3 µM] (inactive) |
| O=CN1CCOCC1 | -4.73% (inactive) |
| COC(=O)CCC(=O)O | 0.266% (inactive) |
| O=C(O)C(=O)Nc1cccc(-c2nn[nH]n2)c1 | 7.11% [at 35.3 µM] (inactive) |
| Cc1ccc(S(=O)(=O)NC(=O)NC2CCCCCCC2)cc1 | 1.81% [at 35.3 µM] (inactive) |
| O=[Si]=O | 10.3% (inactive) |
| CCCCC(=O)N(C)C | 0.98% (inactive) |
| CC1=NN(c2ccc(S(=O)(=O)O)cc2)C(=O)C1N=Nc1ccccc1 (stereo not given) | -16.9% (inactive) |
| CCOC(=O)CCCCCCCCC(=O)OCC | 2.16% (inactive) |
| O=C(O)/C=C/c1ccccc1 | 6.16% (inactive) |
| O=CO | -14.6% [at 6.97 µM] (inactive) |
| CC1(N)CCC(C(C)(C)N)CC1 (stereo not given) | 4.57% (inactive) |
| C[CH2][Ge]([Cl])([CH2]C)[CH2]C | 5.15% (inactive) |
| CCCCCCCCOC(C)=O | 5.83% (inactive) |
| C=C(C)C(=O)OC | -1.98% (inactive) |
| NC(=O)NC(=O)Cc1ccccc1 | 6.76% [at 35.3 µM] (inactive) |
| Nc1ccc(/C=C/c2ccc(N)cc2S(=O)(=O)O)c(S(=O)(=O)O)c1 | 2.99% [at 0.29 µM] (inactive) |
| CCCCCCCCCCCCCCCC(=O)NCCO | 1.26% [at 35.3 µM] (inactive) |
| O=C1CC[C@H](C(=O)N2CCCCC2)N1 | -3.42% [at 35.3 µM] (inactive) |
| FC(F)(F)/C(=N\OCC1OCCO1)c1ccc(Cl)cc1 | 10.6% (inactive) |
